Screening results (PubChem)
This is a sample that favours compounds with a hit; in the whole collection about 4.6% have one here.
FXN GAA850 act – frataxin GAA850 promoter activation | HEK293 lucGAA850 FXN promoter luciferase reporter, 24 h; percent of 10 µM SAHA response | activation, % at 6 µM | 360,000 tested, 0.56% active;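 active = activation above the average of all compounds screened plus 3 SD, cutoff fixed separately per campaign, cut at about 7.5% in these data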;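 note: 0% = DMSO wells and 100% = 10 µM SAHA wells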
AHR act – human AHR activation; activation, % at 5 µM; AID 2796; 320,000 tested, 2.5% active; AHR-responsive luciferase reporter cells, luminescence; in the data active = activation above about 47%;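 note: 0% = vehicle wells and 100% = reference agonist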
Target sequence (P35869 whole entry, looked up): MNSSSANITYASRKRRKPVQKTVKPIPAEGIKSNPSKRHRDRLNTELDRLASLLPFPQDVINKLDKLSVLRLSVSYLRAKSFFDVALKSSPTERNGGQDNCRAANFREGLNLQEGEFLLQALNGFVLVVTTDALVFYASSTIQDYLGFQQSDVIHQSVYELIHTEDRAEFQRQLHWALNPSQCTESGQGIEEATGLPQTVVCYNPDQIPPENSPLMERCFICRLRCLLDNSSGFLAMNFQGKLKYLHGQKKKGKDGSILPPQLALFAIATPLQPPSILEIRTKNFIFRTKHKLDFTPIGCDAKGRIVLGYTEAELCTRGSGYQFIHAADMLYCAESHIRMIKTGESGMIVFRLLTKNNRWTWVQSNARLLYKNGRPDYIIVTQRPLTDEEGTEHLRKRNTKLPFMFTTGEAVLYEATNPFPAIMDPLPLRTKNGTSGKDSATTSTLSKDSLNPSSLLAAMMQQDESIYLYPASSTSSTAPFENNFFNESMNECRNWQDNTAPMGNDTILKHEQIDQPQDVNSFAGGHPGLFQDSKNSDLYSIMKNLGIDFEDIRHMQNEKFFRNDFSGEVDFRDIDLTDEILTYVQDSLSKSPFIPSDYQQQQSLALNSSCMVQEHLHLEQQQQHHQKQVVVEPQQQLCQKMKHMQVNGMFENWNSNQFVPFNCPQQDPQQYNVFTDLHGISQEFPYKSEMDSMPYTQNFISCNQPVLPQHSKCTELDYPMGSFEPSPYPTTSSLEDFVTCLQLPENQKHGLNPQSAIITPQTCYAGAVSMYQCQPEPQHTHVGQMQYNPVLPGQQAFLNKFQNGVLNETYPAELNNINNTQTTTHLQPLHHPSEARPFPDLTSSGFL
HSF1 inh – HSF1 inhibition. NIH3T3-HGL HSE-luciferase, MG132-induced, luminescence 8 h; active compounds read low. activity change, negative = inhibition, % at 7.5 µM (by protocol). 300,000 tested, 0.77% active;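 active = more than half of replicate wells show activity change below -50%, luminescence cut by over half; inconclusive = some wells, but at most half, below -50%; inactive = no replicate well below -50%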;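 note: luciferase reports HSF-1 transcriptional activity via heat shock element; 0% = median of DMSO wells and -100% = zero luminescence signal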
HSF-1 act – increases HSF-1 driven luciferase reporter signal | NIH3T3-HGL HSF-1 luciferase reporter, MG132, 8 h; 100% = twice DMSO control signal | activation, % at 9 µM | 300,000 tested, 1.7% active | AID 504408;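 active = mean replicate activation of at least 50% with a set share of replicates each reaching 50%; inconclusive = only one of those two conditions met; inactive = mean below 50% and too few replicates reaching it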;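 note: 0% = median of the neutral control wells and 100% = twice that signal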
GAA30 FXN cntr – GAA30 FXN promoter activation counter-screen; shares compounds with FXN GAA850 act; HEK293 lucGAA30 FXN promoter luciferase, 24 h; DMSO = 0%, 5 µM ipriflavone = 100%; activation, % at 6 µM; 1,900 tested, 66% active;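 active = mean activation above the mean of solvent-only control wells plus 3 SD, cut at about 22% in these data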;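 note: counterscreen of GAA850 promoter hits where activity marks nonselective or luminescence artifacts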
GAA850 confirm – confirmation of GAA850 frataxin (FXN) promoter activators; shares compounds with FXN GAA850 act; HEK293 lucGAA850 FXN promoter luciferase reporter, 24 h; 100% = activation by SAHA; activation, % at 6 µM; 1,900 tested, 86% active;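 active = mean activation above a set limit taken from the primary screen, cut at about 8% in these data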;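 note: 0% = DMSO wells and 100% = 10 µM SAHA wells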
Numbers without * were called inactive; ? = inconclusive; . = no result given.

SMILES | FXN GAA850 act | AHR act | HSF1 inh | HSF-1 act | GAA30 FXN cntr | GAA850 confirm
O=C(NCc1ccccc1)c1nc(S(=O)(=O)Cc2ccccc2)ncc1Cl | 17* | 1 | 174 | 147* | 9 | 28*
CCOc1ccc2nc(SCC#N)c(C#N)cc2c1 | 8.2* | -19 | 25 | 20 | 108* | 32*
CCc1nc2c(cnn2-c2ccc(F)cc2)c(=O)n1-c1ccc(N2CCC(C)CC2)cc1 | -1 | 0 | 19 | 45 | . | .
Cn1cccc1/C=C1\CCC/C(=C\c2cccn2C)C1=O | 12* | 1 | 45 | 74* | 99* | 39*
CC(Oc1cc2oc(=O)cc(-c3ccccc3)c2cc1Cl)C(=O)NCC1CCC(C(=O)O)CC1 (stereo unspecified) | 11* | -1 | -10 | -25 | 20 | 8.8*
O=C(Nc1cccc([N+](=O)[O-])c1)c1ccn[nH]1 | 2 | 3 | 2 | 24 | . | .
Nc1nnc(-c2cn(-c3ccccc3)nc2-c2ccc(Cl)cc2)o1 | 2 | 8 | -6 | -12 | . | .
O=C(COC(=O)/C=C/c1ccc(C(F)(F)F)cc1)NC1CCCC1 | 1 | -1 | -10 | 6 | . | .
CCOc1ccccc1N1Cc2cc(C)c(C)cc2C1 | 0 | 8 | -5 | -2 | . | .
CC1CCN(C(=O)CN2C(=O)C(=O)c3ccccc32)CC1 | 13* | 1 | -6 | -7 | 22* | 8.3*
CCOc1ccc(CNC(=O)C2Cc3cc(S(=O)(=O)N4CCCCC4)ccc3N2C(C)=O)cc1 (stereo unspecified) | -2 | 3 | 11 | 10 | . | .
CC(C)(C)c1ccc(Cn2nnc3c(=O)[nH]c(C4CCN(C(=O)Cc5cccs5)CC4)nc32)cc1 | 8.3* | -1 | 18 | 11 | 2 | 10*
CCOC(=O)c1nc2ccccc2c(=O)[nH]1 | 8.1* | 9 | 2 | 9 | 69* | 23*
CS(=O)(=O)c1nc(-c2ccccc2)cc(C(F)(F)F)n1 | 25* | -7 | -98* | -98 | -82 | -27
Cc1ccc(/C=N/NC(=S)N2CCOCC2)cc1 | 6 | 8 | 17 | 14 | . | .
Oc1ccc(-c2csc(-c3c[nH]c4ccccc34)n2)c(O)c1 | 8.1* | 61* | 15 | 16 | 88* | 41*
c1cncc(-c2nn3c(Cn4nnc5ccccc54)nnc3s2)c1 | 16* | 5 | -1 | 6 | 2 | 2
CC(C)CC1(C)NC(=O)N(CC(=O)Nc2ccccc2Br)C1=O (stereo unspecified) | 0 | 0 | . | . | . | .
O=C(NCc1ccc2c(c1)OCO2)c1nc(S(=O)(=O)Cc2ccccc2F)ncc1Cl | 21* | 4 | 107 | 84* | 41* | 65*
CCN(Cc1ccc(OC)c(F)c1)C(=O)c1oc2ccccc2c1COC | 3 | 7 | -1 | -2 | . | .
O=C(N/N=C/c1ccccn1)c1ccc(Cl)cc1 | 12* | 8 | 16 | 24 | -77 | -20
O=C(O)C1(C(=O)O)CCCC1 | 1 | . | . | . | . | .
C=CCn1c(-c2csc(-c3ccc(OC)c(OC)c3)n2)n[nH]c1=S | 7.6* | 21 | -1 | 0 | 6 | 11*
Cc1occc1C(=O)N/N=C/c1ccc(-c2ccccc2)cc1 | 2 | 7 | 6 | 34 | . | .
COc1ccc([N+](=O)[O-])cc1Nc1c2ccccc2nc2ccccc12 | 9.3* | -1 | -9 | -15 | 3 | 21*
SMILES | FXN GAA850 act | AHR act | HSF1 inh | HSF-1 act | GAA30 FXN cntr | GAA850 confirm
Cc1cccc(C(=O)NNC(=O)CCC(=O)Nc2cccc(Cl)c2C)c1 | 0 | -4 | 4 | 26 | . | .
CC1=C(C#N)c2nc(N)c(C#N)c(C)c2/C1=C\c1ccc(C)cc1 | . | 10 | -2 | 27 | . | .
COCCn1c(SCc2nc3ccccc3s2)nc2ccccc21 | 8.4* | 31 | 41 | 77* | 99* | 31*
Cc1ccc(NC(=O)CSCC(=O)Nc2cc(C(F)(F)F)ccc2N2CCOCC2)cc1 | 11* | 2 | 0 | 8 | 25* | 11*
Cc1cc(C)cc(N=Cc2ccc([N+](=O)[O-])s2)c1 | 16* | 3 | 11 | 8 | 1 | 6
COc1cccc(-c2sc3ccc(OC)cc3c2C#CC(C)(C)O)c1 | 3 | 14 | . | . | . | .
O=[N+]([O-])c1cc(/C=N\O)ccc1Oc1ccc(F)cc1 | 9.4* | 1 | -2 | 5 | 51* | 25*
Cc1ccc2nc3c(cc(S(=O)(=O)c4ccccc4)c(=N)n3Cc3ccco3)c(=O)n2c1 | 9.3* | -3 | 31 | 33 | 22* | 7
O=C1CN(C(=O)c2ccccc2)c2ccccc2N1 | 1 | -1 | -4 | -4 | . | .
O=C(O)c1cnn(-c2nc(-c3ccc(Cl)c(Cl)c3)cs2)c1C(F)(F)F | 8.1* | 3 | 15 | 17 | 60* | 32*
C=C1CC(Cn2cc(Br)c(=O)[nH]c2=O)(c2ccc(-c3ccccc3)cc2)OC1=O (stereo unspecified) | 11* | . | 30 | 30 | -62 | 52*
Cn1ncc2c1ncn1nc(CCc3ccccc3)nc21 | 9.1* | 4 | -8 | 1 | 106* | 29*
COc1ccccc1NC(=O)c1ccccc1C(=O)Nc1ccccc1OC | -1 | -1 | -2 | -4 | . | .
CCCCn1c(SCC(=O)Nc2nnc(C(C)C)s2)nc2c1c(=O)n(C)c(=O)n2C | -1 | -2 | 2 | 2 | . | .
O=[N+]([O-])/C=C\c1ccc(N2CCCC2)c(F)c1 | 8.6* | . | 47 | 79* | 19 | 31*
Nc1cccn2c(-c3ccc(Cl)c(Cl)c3)cnc12 | 12* | 22 | 23 | 70* | 111* | 43*
CNC(=S)NNc1ccccc1[N+](=O)[O-] | 1 | 8 | 7 | 2 | . | .
Cn1cc(C(=O)O)c(-c2ccc3c(c2)OCCCO3)n1 | 1 | -1 | -6 | -3 | . | .
CCOC(=O)c1sc(N/N=C/c2ccccc2)nc1C | 7.6* | 61* | -2 | -6 | 134* | 40*
Cc1ccc2c(CN3CCC(C)CC3)cc(=O)oc2c1 | 8.6* | 8 | 16 | 38 | 125* | 46*
CC1Sc2ccc(S(=O)(=O)NCc3ccccc3)cc2NC1=O (stereo unspecified) | 0 | 1 | 4 | 6 | . | .
Cc1ccc(/C=N/NC(=O)C(C)Oc2ccccc2[N+](=O)[O-])s1 (stereo unspecified) | 11* | 8 | -4 | -16 | 26* | 5
CC1CC1c1ccc(/C=C(\C#N)C(=O)Nc2ccc(Cl)cc2Cl)o1 (stereo unspecified) | 1 | 5 | 8 | 20 | . | .
